# PubChem BioAssay (Tox21)
# Records with an inconclusive call do not appear. Unmarked numbers belong to inactive results. Activity calls are given as the source filed them. Calls follow the shape of the full dose curve.
# Experiment: qHTS assay to identify small molecule antagonists of the estrogen receptor alpha (ER-alpha) signaling pathway using the BG1 cell line (AID 743080);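 also: BG1 cells stimulated with 17beta-estradiol alongside compound; nearly all actives have a fitted effect of over 25% in size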
# Conditions: BG1Luc4E2 ERE-luciferase antagonist mode, luminescence; series mostly up to 70.3 µM; activity change, negative = inhibition: at the top concentration
# Source text: National Center for Advancing Translational Sciences [NCATS]
# NIH Chemical Genomics Center [NCGC]
# U.S. Environmental Protection Agency [EPA]
# National Institutes of Environmental Health Sciences [NIEHS]
# National Toxicology Program [NTP]
# U.S. Food and Drug Administration [FDA]
# Estrogen receptor (ER), a nuclear hormone receptor, plays an important role in development, metabolic homeostasis and reproduction. Endocrine disrupting chemicals (EDCs) and their interactions with steroid hormone receptors like ER causes disruption of normal endocrine function. Therefore, it is important to understand the effect of environmental chemicals on the ER signaling pathway. To identify ER antagonists, BG1-Luc-4E2 cell line (provided by Dr. Michael Denison from University of California) has been used to screen the Tox21 10K compound library. BG1Luc4E2 cell line endogenously expresses full-length ER-alpha and is stably transfected with a plasmid containing four estrogen responsive elements (ERE) upstream of a luciferase reporter gene.
# Tox21 Assay Protocol Summary:
# BG1-Luc-4E2 cells were cultured in phenol red free assay medium containing 10% charcoal stripped FBS for 5 days before the assay was performed. The cells were dispensed at 4,000 cells/4 uL of assay medium per well into white wall/solid-bottom 1536-well plates using a Multidrop Combi (ThermoFisher Scientific, Waltham, MA) dispenser. The assay plates were incubated at a 37C and 5% CO2 for 24 h, and then 23 nL of compounds dissolved in DMSO, positive controls or DMSO only was transferred to the assay plate using a Pintool station (Kalypsys, San Diego, CA), followed by addition of 1 uL of 17beta-estradiol in assay medium using a Flying Reagent Dispenser (Aurora Discovery, San Diego, CA). After the plates were incubated at 37 C and 5% CO2 for 21.5 h, 1 uL of CellTiter-Fluor reagent (Promega, Madison, WI) of measuring cytotoxicity was added using Flying Reagent Dispenser (FRD) to each well. The assay plates were incubated at 37 C and 5% CO2 for additional 30 min and the fluorescence intensity was quantified by a ViewLux plate reader (PerkinElmer, Shelton, CT). For measuring luciferase reporter gene activity, 4 uL of ONE-Glo reagent (Promega) was added to each plate using an FRD and luminescence was quantified by a ViewLux plate reader after 30 min incubation at room temperature.
# % is scaled to controls: 0 for no effect and ±100 for the full control effect; potency is read from the fitted curve at half-maximal effect.
SMILES,"activity change, negative = inhibition",Potency
Cc1cc(C(=C2C=CC(=Nc3ccc(S(=O)(=O)O)cc3S(=O)(=O)O)C=C2)c2ccc(Nc3ccc(S(=O)(=O)O)cc3)cc2)ccc1N,1.76%,
CC(=O)Nc1ccc(N)cc1,-4.49% [at 95 µM],
CC(C)c1nnc2ccc(-c3ocnc3-c3cc(F)ccc3F)cn12,,54.5 µM (active)
O=S1OCCO1,-4.02% [at 95 µM],
CC(C)OCC1CO1 (stereo not given),0.1%,
CCn1cc(C(=O)O)c(=O)c2cc(F)c(N3CCNCC3)nc21,30.8% [at 32.5 µM],
CC#N,2.56% [at 95 µM],
CC(C)=CC=O,8.74% [at 95 µM],
CN1CCCN=C1/C=C/c1cccs1,-15.9%,
NC(=O)N(O)[C@@H]1C=C[C@H](Oc2cccc(Oc3ccc(F)cc3)c2)C1,,77 µM (active)
COc1ccc(C(=O)c2cccc(O)c2)c(OC)c1,,68.5 µM (active)
CCC(C(=O)OCCN(CC)CC)c1ccccc1 (stereo not given),-7.99%,
CC(=O)[C@H]1CC[C@H]2[C@@H]3C=CC4=CC(=O)CC[C@@]4(C)[C@@H]3CC[C@]12C,12.1% [at 32.5 µM],
O=Cc1c(Cl)cccc1Cl,-15.5% [at 95 µM],
C=CCOC(=O)/C=C\C(=O)OCC=C,-1.89% [at 95 µM],
Cc1nccn1-c1ccc(Sc2cccc(C3(C(N)=O)CCOCC3)c2)cc1,,1.93 µM (active)
CCN(CC)CCNC(=O)c1ccc(NC(C)=O)cc1,3.67%,
CCOc1cc(N)c(Cl)cc1C(=O)NCC1CN(Cc2ccc(F)cc2)CCO1 (stereo not given),21.3%,
CC(=O)CC(c1ccc([N+](=O)[O-])cc1)c1c(O)c2ccccc2oc1=O (stereo not given),-28.6% [at 32.5 µM],
CCCCCCCCCCOS(=O)(=O)O,-7.08%,

SMILES,"activity change, negative = inhibition",Potency
O=C(O)C(Cc1cc(I)c(O)c(I)c1)c1ccccc1 (stereo not given),6.14%,
Cc1nc2ccccc2s1,-0.127% [at 95 µM],
CCCc1c(OCCCOc2ccc(OCC(=O)O)cc2)ccc(C(C)=O)c1O,-21.9%,
CCC(C(=O)OCCOCCN(CC)CC)c1ccccc1 (stereo not given),0.848%,
c1ccc(COCc2ccccc2)cc1,-2.93% [at 95 µM],
CCCCCCCCCCCCCCCCBr,6.86% [at 32.5 µM],
CCC(C)(C)C1CCC(O)CC1 (stereo not given),-11%,
CCC(C)(O)CCC=C(C)C (stereo not given),22.2%,
COc1cc2c(N3CCN(C(=O)Nc4ccc(OC(C)C)cc4)CC3)ncnc2cc1OCCCN1CCCCC1,3.72%,
CCOC(=O)/C=C/C(=O)O,-7.38%,
CC1=C(C=O)C(C)(C)CCC1,11.6%,
CCCCCC=CCC=CCCCCCCCC(=O)OCC,2.06%,
Cc1ccnc2ccccc12,-1.6%,
CCCCN(CCCC)C(=S)SSC(=S)N(CCCC)CCCC,8.97%,
CC(COc1ccc(C(C)(C)C)cc1)OS(=O)OCCCl (stereo not given),0.171% [at 95 µM],
CO/N=C1\CN(c2nc3c(cc2F)c(=O)c(C(=O)O)cn3C2CC2)CC1CN (stereo not given),-0.676%,
CCCCCCCCCCCC[N+](C)(C)CCCS(=O)(=O)[O-],-4.36% [at 95 µM],
CC1CC(=O)NN=C1c1ccc(NCC(C)(C)NCC(O)COc2cc(Cl)ccc2C#N)cc1 (stereo not given),-4.63%,
Oc1ccc(Nc2ccccc2)cc1,18.9%,
Nc1ccc(Cl)cc1[N+](=O)[O-],-0.0883%,
